MCF10A rerep – inducers of DNA re-replication in MCF 10A breast cells; MCF 10A DNA re-replication, Hoechst nuclear intensity, 48 h; Potency, µM (titrated, usually from 46.1 µM), without a hit: at the highest dose activity, positive = re-replication, usual class: activators; 350,000 tested, 2.9% active; AID 624296; note: potency is the fitted concentration of half-maximal effect; % of control where 0% means no effect; nearly all actives have a fitted effect of over 50% in size
SW480 rerep – DNA re-replication induction in SW480 cells | SW480 DNA re-replication, Hoechst DNA content imaging, 48 h | Potency, µM (doses to about 46.1 µM), for inactives: top-dose re-replication activation, actives largely listed as activators | 340,000 tested, 1.8% active | AID 624297; note: potency is the fitted concentration of half-maximal effect; % of control where 0% means no effect; nearly all actives have a fitted effect of over 55% in size
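First, 250 cells per well were seeded. Next, compound or vehicle (23 nL) was pinned in, plates sat 48 hr at 37 C. Finally Hoechst was added for 40 min before fluorescence scanning.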
S-ASM inh – human S-ASM enzyme inhibition | placental ASM, HMU-PC fluorogenic substrate, 60 min | P17405 | 340,000 tested, 0.006% active | Potency, µM (highest dose often 57.5 µM), without a hit: at the top dose activity change, negative = inhibition, most hits filed as inhibitors; note: potency is the fitted concentration of half-maximal effect
Target sequence (P17405 47-631 limits assumed): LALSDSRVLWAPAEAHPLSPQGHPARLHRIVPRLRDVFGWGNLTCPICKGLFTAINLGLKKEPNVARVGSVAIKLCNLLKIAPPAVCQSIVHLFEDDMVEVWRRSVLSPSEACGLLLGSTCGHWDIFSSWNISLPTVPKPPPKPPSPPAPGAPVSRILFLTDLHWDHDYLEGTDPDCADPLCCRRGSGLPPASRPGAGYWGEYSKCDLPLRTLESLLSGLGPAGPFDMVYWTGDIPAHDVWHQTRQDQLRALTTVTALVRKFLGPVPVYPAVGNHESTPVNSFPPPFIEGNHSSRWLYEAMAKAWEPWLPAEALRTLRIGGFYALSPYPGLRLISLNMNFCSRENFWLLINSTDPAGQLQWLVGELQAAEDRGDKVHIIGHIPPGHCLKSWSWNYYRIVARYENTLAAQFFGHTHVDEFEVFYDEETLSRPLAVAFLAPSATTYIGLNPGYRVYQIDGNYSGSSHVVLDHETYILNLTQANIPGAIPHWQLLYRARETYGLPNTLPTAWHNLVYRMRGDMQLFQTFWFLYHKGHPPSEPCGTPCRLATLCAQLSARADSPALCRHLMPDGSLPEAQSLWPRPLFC
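HMU-PC0 cleavage (9 uM final) by human placental ASM, 60 min at 37 °C following 10 min compound exposure at RT; stopped at pH 10, fluorescence Ex 386/Em 447 nm.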
KB-3-1 tox – KB-3-1 parental cell cytotoxicity; KB-3-1 viability, CellTiter-Glo ATP luminescence, 72 h; Potency, µM (doses to about 46.1 µM), hits mostly cytotoxic; 400,000 tested, 1.4% active; note: potency is the fitted concentration of half-maximal effect; % is set by controls: 0 for no effect and ±100 for the full control effect; nearly all actives have a fitted effect of over 60% in size
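Using CellTiter-Glo luminescence, growth of non-resistant KB-3-1 adenocarcinoma cells is assessed 72 h after pin-tool compound addition at 37 °C. Normalized responses across the concentration series yield fitted curves.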
KB-V1 cytotox – KB-V1 MDR subline cytotoxicity. KB-V1 MDR cells viability, CellTiter-Glo, 72 h. Potency, µM (doses to about 46.1 µM), usual class: cytotoxic. 400,000 tested, 3.4% active. AID 1347076; note: potency is the fitted concentration of half-maximal effect; % is set by controls: 0 for no effect and ±100 for the full control effect; nearly all actives have a fitted effect of over 60% in size
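Luminescent ATP read-out (CellTiter-Glo, 10 min) measures survival of drug-selected KB-V1 MDR cells after 72 h, 37 degrees C compound exposure. Medium: phenol-red-free DMEM, 10% FBS. Values from fitted concentration-response curves.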
Giardia kill – Giardia lamblia killing | Giardia lamblia trophozoite viability | activity change, % at 7.66 µM, hits read low | 340,000 tested, 0.15% active; in the data active = activity change below about -80%; inconclusive = between about -30% and that limit;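 note: parasites exposed to compound for two days anaerobically before the ATP read; % is set by controls: 0 for no effect and ±100 for the full control effect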
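Luminescence from cellular ATP indicates surviving trophozoites (100 cells/well) following 48 hrs anaerobic compound treatment at 37 deg C; signal develops 15-30 min at room temperature.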
The depositor's hits bear a star; i = inactive; ? = inconclusive; . = not tested or not shown. Compounds with a hit are over-represented: about 6.9% of the library has one in this group of screens. Unless noted, calls come from the whole dose curve; as a rule, active = well fitted curve in the direction sought with a large enough effect; inconclusive = small, poorly fitted or top-dose-only effect, or another doubt; inactive = no such curve, though single readings can be large; an effect the other way counts as inactive or inconclusive.

SMILES	MCF10A rerep	SW480 rerep	S-ASM inh	KB-3-1 tox	KB-V1 cytotox	Giardia kill
O=C(COc1ccccc1[N+](=O)[O-])Nc1ccc(N2CCN(C(=O)c3cccs3)CC2)cc1	22.0%	1.3%	-3.7%	i	9.2µM*	14.0
CCOc1ccc(NC(=O)c2cc3c(-c4ccccc4F)nn(C)c3s2)cc1	.	.	.	i	i	.
CC(NC(=O)Cn1ncc2c3ccccc3n(Cc3ccc(F)cc3)c2c1=O)c1ccccc1 (configuration not stated)	.	.	.	i	i	.
Cc1cc(NC(=O)c2ccc(C)s2)n(-c2nc3ccccc3[nH]2)n1	5.2%	0.8%	-18.8%	i	i	12.1
COCCNc1nc2nonc2nc1N(C)Cc1cccc2cnccc12	-2.0%	4.61µM*	6.1%	i	i	-1.0
Cc1c(Cl)cccc1NC(c1ccc(F)cc1)c1nnc(-c2ccccc2)o1 (configuration not stated)	.	.	.	i	i	.
O=C1CC(c2ccccc2F)c2cc3c(cc2N1)CCC3 (configuration not stated)	-1.5%	-5.6%	-4.8%	8.2µM*	13µM*	3.5
COc1cccc(CNc2ncnc3onc(-c4ccc(F)cc4)c23)c1	.	.	.	i	i	.
Cc1cccn2c(=O)c3cc(C(=O)NCc4ccc(F)cc4)c(=N)n(CC4CCCO4)c3nc12 (configuration not stated)	15.2%	?	11.1%	i	i	50.5
C=C1C=C(C(F)F)n2ncc(C(=O)NCc3ccccc3)c2N1	.	.	.	i	i	.
CN(C)CCCCCCNc1nccc(N2CCN(C)CC2)n1	.	.	.	?	i	.
C=CCSc1nnc(C)c(/C=C/Nc2ccc(Cl)cc2)n1	20.6µM*	?	-3.3%	i	i	6.1
Clc1ccc(-n2nnnc2-c2ccccc2)cc1	-19.0%	-2.4%	7.2%	i	i	15.0
O=C(/C=C/c1ccc([N+](=O)[O-])cc1)c1ccccc(=O)c1O	2.91µM*	5.8µM*	-0.9%	?	1.03µM*	4.2
CCOC(=O)c1[nH]c(C)c(C(=O)OCc2ccccc2F)c1C	8.2µM*	7.31µM*	4.3%	4.61µM*	2.31µM*	17.7
COc1cccc(-c2cc(C(F)(F)F)nc(N3CCCCC3)n2)c1	16.4µM*	-8.5%	23.3%	i	i	-0.4
CCCNC(=O)COC(=O)c1ccccc1C(=O)c1ccc(Cl)c([N+](=O)[O-])c1	?	6.51µM*	-2.8%	?	i	-2.0
Cc1ccc(NC(=O)C2CCN(c3ncnc4sc(C)c(C)c34)CC2)cc1S(=O)(=O)N(C)C	?	-477.1%	-8.3%	?	?	-9.8
O=C1CSC2(C(=O)N(Cc3ccccc3F)c3ccccc32)N1c1ccc(F)cc1 (configuration not stated)	.	.	.	?	16.4µM*	.
CC(C)c1ccc(NC(=S)NC2CCN(Cc3ccccc3)CC2)cc1	28.4%	?	-0.8%	?	20.6µM*	1.6
O=C(Nc1ccc(Nc2ccccc2)cc1)c1cc([N+](=O)[O-])ccc1Cl	4.1%	-4.3%	-10.1%	i	i	-11.4
COc1ccc(-c2ccc(-c3noc(C)n3)c(OC)n2)cc1	-8.3%	-15.2%	9.6%	i	i	5.2
Cc1cccc(NC(=S)NNC(=O)c2cc3c(s2)CCC(C)C3)c1C (configuration not stated)	16.4µM*	-3.7%	-6.2%	i	?	-6.3
CC(C)C[C@@H](COCc1cccc(C(F)(F)F)c1)N1CCN(C(=O)c2ccc(C(F)(F)F)cc2)CCC1=O	.	.	.	?	18.4µM*	.
CC(C)c1cc(C(C)C)c(S(=O)(=O)NNC(=O)c2ccncc2)c(C(C)C)c1	-0.5%	-129.2%	-2.6%	i	14.6µM*	18.8
SMILES	MCF10A rerep	SW480 rerep	S-ASM inh	KB-3-1 tox	KB-V1 cytotox	Giardia kill
COC(=O)c1sc2nc(CSc3ccc(Br)cc3)[nH]c(=O)c2c1C	14.6µM*	-4.1%	3.4%	i	i	-8.6
COc1ccc(-c2oc3ncnc(NCCCN4CCOCC4)c3c2-c2ccc(OC)cc2)cc1	?	?	-5.1%	i	18.4µM*	5.4
Cc1cc(C(=O)CSc2nc3ccc(Cl)cc3[nH]2)c(C)n1C	-2.3%	-3.0%	-8.3%	i	20.6µM*	-2.1
CC(C)C1N=C2c3ccccc3N=C(SCC(=O)NCc3ccccc3Cl)N2C1=O (configuration not stated)	.	.	.	?	i	.
CCN(c1ccccc1)S(=O)(=O)c1ccc(C(=O)Nc2nnc(-c3ccco3)o2)cc1	7.6%	23.1µM*	-2.7%	i	i	-13.9
CCN(CC)CC(=O)c1c(C)n(C)c2ccc(OC)cc12	.	.	.	i	?	.
Cc1ccc(NC(=O)CSC2=Nc3ccccc3C3CC=NN23)c(C)c1 (configuration not stated)	8.3%	-5.2%	1.1%	i	13µM*	-9.9
C#CCn1c(C2CC(=O)N(c3ccc(OCC)cc3)C2)nc2ccccc21 (configuration not stated)	.	.	.	i	i	.
O=C(Cn1c(=O)n(Cc2ccccc2)c(=O)c2oc3ccccc3c21)Nc1ccc(Cl)cc1	.	.	.	i	i	.
CCc1ccc(CNC(=O)c2sc3ncnc(N(C)C4CCCCC4)c3c2C)cc1	.	.	.	i	i	.
Cc1ccc(S(=O)(=O)NCCc2csc(-c3cccc(F)c3)n2)cc1	.	.	.	i	i	.
COC(=O)c1scc(-c2ccc(C)cc2)c1S(=O)(=O)Nc1cc(OC)c(OC)c(OC)c1	.	.	.	i	i	.
Cc1ccc2c(c1C)NC(=O)CC2c1ccc(Cl)cc1Cl (configuration not stated)	.	.	.	i	?	.
Cn1ccc(C(=O)Nc2sc3c(c2C#N)CCC3)n1	0.9%	14.2%	0.7%	i	i	-12.9
C=CCn1c(SCc2nc3ccccc3[nH]2)nnc1-c1ccccn1	4.3%	6.7%	-9.3%	i	i	-2.7
O=C(Nc1nnc(-c2ccccc2Cl)o1)c1ccc(S(=O)(=O)N2CCCCCC2)cc1	3.98µM*	?	-1.2%	?	8.2µM*	-4.9
CCCCCOc1ccc(C(=O)NCC2(c3ccccc3)CCOCC2)cc1	22.1%	2.6%	-9.3%	i	23.1µM*	-5.1
CCCCCCc1ccc(-c2ncc(N)cn2)cc1	12.6µM*	7.4%	-3.7%	i	i	0.0
CC(=O)Nc1cccc(NC(=O)c2ccco2)c1	10.0%	-11.9%	-1.3%	i	i	-17.0
Cc1nn(-c2ccc3ccccc3c2)c(=O)c2ccccc12	23.8%	10.8%	-10.2%	i	i	-12.5
N#Cc1nnn2c1nc(N)c1c(Cl)cccc12	.	.	.	1.3µM*	0.581µM*	.
CCOc1ccc(N(Cc2cc3cc(OC)ccc3[nH]c2=O)S(C)(=O)=O)cc1	-0.6%	-13.2%	24.6%	i	14.6µM*	13.0
